{"source": "ChEMBL document CHEMBL4513216", "about": "“Probing the Open Global Health Chemical Diversity Library for Multistage-Active Starting Points for Next-Generation Antimalarials” (ACS Infect Dis, 2020)", "note": "The campaign covered roughly 69,000 compounds. About 8,600 (12%) showed an effect of 50% or more. Shown is part of a subset that was picked to be rich in strong results.", "data": [{"tested_on": "Plasmodium berghei", "experiment": "Screen against P. berghei liver stage (PbLuc), transformed with Luciferase, at 10uM", "assay_type": "functional, HepG2", "conditions": "tested at 10 uM", "units": {"INHIBITION": "%"}, "values": [{"molecule": "O=C1CCC(=O)N1c1nn(Cc2c(F)cccc2Cl)cc1Cl", "INHIBITION": 24.8}, {"molecule": "CNc1ncc(C(=O)N2CCOC(C(=O)Nc3ccccc3)C2)cn1", "note": "(centres undefined)", "INHIBITION": -8.58}, {"molecule": "CNC(=O)[C@H]1C[C@H]2OCC[C@H]2N(Cc2cccc3ccccc23)C1", "INHIBITION": -6.32}, {"molecule": "CCCOc1ccc(C(=O)N2CC[C@@H]3CC[C@H](C2)N3)cc1Cl", "INHIBITION": -4.4}, {"molecule": "CCc1ccc2c(c1)C(CCNC(=O)CSC(F)(F)F)C(=O)N2", "note": "(centres undefined)", "INHIBITION": 40.6}, {"molecule": "CO[C@H]1CCN(S(=O)(=O)c2cccnc2)[C@@H]2CN(CC3CC3)C[C@H]12", "INHIBITION": 52}, {"molecule": "Cc1ccc(C(=O)NCC(O)c2ccc(Cl)s2)c(=O)[nH]1", "note": "(centres undefined)", "INHIBITION": 37.2}, {"molecule": "c1cnc(N2CCC3(CCN(Cc4cccnc4)CC3)CC2)nc1", "INHIBITION": 61.4}, {"molecule": "CC(C)(CO)Nc1c(NCc2ccccc2)c(=O)c1=O", "INHIBITION": 17.7}, {"molecule": "CC(=O)N1N=C(c2ccco2)OC1C(=O)NCCc1ccc(O)cc1", "note": "(centres undefined)", "INHIBITION": 48}, {"molecule": "CCN1CC2(CCNCC2)COc2ccccc2S1(=O)=O", "INHIBITION": -0.79}, {"molecule": "Fc1ccc(OCCNC2CCN(Cc3ccncc3)CC2)c(F)c1", "INHIBITION": 61.3}, {"molecule": "Cc1nn(C)c(N(C)C)c1CNC1CCOc2ccccc21", "note": "(centres undefined)", "INHIBITION": -5.05}, {"molecule": "CC(=O)N1C[C@H]2CC[C@@H](C1)N(S(=O)(=O)c1ccccc1Cl)C2", "INHIBITION": -7.2}, {"molecule": "Cc1cc(C(=O)N2C[C@H]3CCC[C@@]3(CO)C2)c2ccc(F)cc2n1", "INHIBITION": 58.6}, {"molecule": "CCn1nc2c(cc1=O)CN(CCOc1ccccc1C#N)CC2", "INHIBITION": 2.4}, {"molecule": "CNS(=O)(=O)c1cccc(C(C)NCc2ccccc2OC)c1", "note": "(centres undefined)", "INHIBITION": -9.93}, {"molecule": "CN(C)C(=O)CC1CC2(CCN(Cc3ccco3)CC2)c2ccccc21", "note": "(centres undefined)", "INHIBITION": 75}, {"molecule": "COc1cc(CNCCC(N)=O)c2c(c1)CC(C)O2", "note": "(centres undefined)", "INHIBITION": 49.4}, {"molecule": "CCCN1CCC2(CC1)COc1ccccc1S(=O)(=O)N(CC1CC1)C2", "INHIBITION": -17.1}, {"molecule": "CO[C@@H]1CCN(Cc2nccn2C)[C@H]1Cc1cccnc1", "INHIBITION": 32.2}, {"molecule": "CNS(=O)(=O)c1cccc(C(C)NCc2ccc(C)c(C)c2)c1", "note": "(centres undefined)", "INHIBITION": 62.8}, {"molecule": "COc1c(C2CCCN2C(=O)c2ccnc(C)n2)c(C)nn1C", "note": "(centres undefined)", "INHIBITION": 3.73}, {"molecule": "COCc1ccc(C(=O)N2CCC(Oc3ccccc3)(C(=O)O)CC2)o1", "INHIBITION": -11.6}, {"molecule": "Cc1nc(C)n(CC2CCCN(Cc3nnc(-c4ccco4)o3)C2)n1", "note": "(centres undefined)", "INHIBITION": -0.79}, {"molecule": "c1cc(CN2CCO[C@H]3[C@H](OCC4CCOCC4)CC[C@@H]32)co1", "INHIBITION": -34.9}, {"molecule": "Cc1cc(N2CCC(N(C)C(=O)c3ccccc3F)CC2)nc(C)n1", "INHIBITION": 56.1}, {"molecule": "CC(C)NC(=O)C1CCC2(CCN(c3ncccn3)CC2)CO1", "note": "(centres undefined)", "INHIBITION": 15.7}, {"molecule": "O=C(c1ccc(C2CCCO2)s1)N1Cc2ccccc2C1", "note": "(centres undefined)", "INHIBITION": -44.8}, {"molecule": "CCN1CCN(C(=O)c2ccc3c(c2)OCC(=O)N3)[C@H]2CS(=O)(=O)C[C@H]21", "INHIBITION": 58.2}, {"molecule": "CN(C)c1nccc(C2CCN(c3ncccn3)CC2)n1", "INHIBITION": 76.8}, {"molecule": "Cc1nc(CN2C[C@@H](NS(=O)(=O)N(C)C)[C@H](C(C)C)C2)cs1", "INHIBITION": 38.3}, {"molecule": "O=C(CC1=CCCCC1)Nc1ncn(CC(=O)N2CCCCCC2)n1", "INHIBITION": -18.4}, {"molecule": "Cn1nccc1-c1nnn2c1COC(CNCc1nccs1)C2", "note": "(centres undefined)", "INHIBITION": 38.3}, {"molecule": "CC(=O)N1CCN(c2cc(CCN)nc(C3CC3)n2)CC1", "INHIBITION": 3.91}, {"molecule": "O[C@@H]1CN(Cc2ccc(F)c(F)c2)CC[C@H]1NCc1ccccn1", "INHIBITION": 46.7}, {"molecule": "COC[C@@]12CCC[C@@H]1CN(C(=O)N1CCCC1)C2", "INHIBITION": 18.6}, {"molecule": "O=C(CC1CC1)N1CC[C@H]2[C@@H]1CCC(=O)N2Cc1ccncc1", "INHIBITION": 29}, {"molecule": "O=C(O)c1nnn(-c2cc(F)cc(F)c2)c1-c1ccncc1", "INHIBITION": 16.8}, {"molecule": "CCC(=O)NC1CCCN(Cc2ccc(-n3ccnc3)cc2)C1", "note": "(centres undefined)", "INHIBITION": 41.5}, {"molecule": "Cn1ccc(CN2CCC3(CC2)CC(Nc2cnccn2)CO3)n1", "note": "(centres undefined)", "INHIBITION": 46.7}, {"molecule": "CCOCCOCc1cccc(CNc2cncc(-n3cccn3)n2)c1", "INHIBITION": 24.2}, {"molecule": "Cn1ccc(CN2CCC(CC(=O)NC3CCCC3)CC2)cc1=O", "INHIBITION": 27.2}, {"molecule": "CCCN1CCc2[nH]cnc2C12CCN(C(=O)Cn1ccnc1C)CC2", "INHIBITION": 57}, {"molecule": "Cc1cc(C)nc(NC2CCc3nc(C)nn3C2)n1", "note": "(centres undefined)", "INHIBITION": -12.1}, {"molecule": "COc1ccccc1OCCN(C)Cc1c(C2CC2)[nH]c2ncccc12", "INHIBITION": 10.7}, {"molecule": "Cc1noc([C@@H]2C[C@H]3OCC[C@H]3N(Cc3sccc3C)C2)n1", "INHIBITION": 54.4}, {"molecule": "O=C([C@H]1CN(CCc2ccccc2)C[C@H]2OCC[C@@H]12)N1CCCO1", "INHIBITION": 8.57}, {"molecule": "CC(=O)c1cccc(-c2nc3c([nH]2)CCNC3)c1F", "INHIBITION": 37.8}, {"molecule": "CCOCCCC(=O)NCCC(=O)N1CCN(c2ccccn2)CC1", "INHIBITION": -39.5}, {"molecule": "COCCCN1CC2(CCN(Cc3ncc[nH]3)CC2)CC1=O", "INHIBITION": 28.7}, {"molecule": "O=C(c1ccsc1)N1CCC2(CCN2Cc2ccc(F)cc2)C1", "note": "(centres undefined)", "INHIBITION": -7.7}, {"molecule": "Cc1nnc(NC(=O)CN2CCCC2c2noc(C(C)C)n2)s1", "note": "(centres undefined)", "INHIBITION": -36.1}, {"molecule": "Cc1cccc(Cn2c3c(ccc2=O)CCN(Cc2ccoc2)CC3)n1", "INHIBITION": 8.47}]}]}
